High-throughput results as filed in PubChem BioAssay.
INS promoter inh – TRM-6 insulin promoter activity inhibition; inhibition, % at 2 µM; AID 1273; TRM-6 cells (human fetal islet line), insulin promoter-eGFP reporter, imaging; reporter expression induced with tamoxifen; actives 0.9% (n = 130,000);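 active means inhibition above the mean plus 3 SD, with well images judged a real hit on visual review, cut at about 60% in these data, passing the limit was not always enough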
L major viab – reduces viability of Leishmania major promastigotes; resazurin fluorescence viability; inhibition, % at 10 µM; actives 9% (n = 200,000); in the data active means inhibition above about 50%;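 further: promastigotes grown with compound for 44 hours at 28 °C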
Ins promoter up – MIN6 insulin promoter up-regulation; MIN6 insulin promoter-GFP reporter, high-content imaging; stronger effect = higher value; z-score at 5 µM; actives 0.3% (n = 190,000);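 active means z-score above 3 at 5 µM with at least 500 cells counted in the well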
Autophagy mod – autophagy modulation, high-content screen; MEF GFP-LC3 puncta imaging; test concentration mostly 10 µM; calls only at 10 µM (by protocol); actives 0.98% (n = 190,000); AID 463193;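 active means percentage of spot-positive cells more than 3 SD above its plate mean, without a fluorescence outlier flag or 80% toxicity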
WT yeast gro inh – growth inhibition of WT yeast, mitochondrial fusion screen | inhibition, % at 10 µM | actives 2.1% (n = 190,000) | mitochondrial fusion phenotypic screen, WT strain; in the data active means inhibition above about 58%; tested in S. cerevisiae
Hits are given with their value. Rows were chosen to be rich in hits. Some 11% of all compounds tested hit in one or more screens of this group.

Results for COCCN1C(=O)c2ccccc2C(C(=O)NCCN(C)C)C1c1ccc(F)cc1 (stereo unspecified) ?
INS promoter inh: 79; L major viab: inactive; Ins promoter up: inactive; Autophagy mod: inactive; WT yeast gro inh: inactive

What do the screens show for `O=C(Nc1ccc2c(c1)OCO2)N1CCCC1`?
INS promoter inh: inactive; L major viab: inactive; Ins promoter up: inactive; Autophagy mod: inactive; WT yeast gro inh: inactive

Results for Cc1ccnc2nc(C(=O)Nc3ccc4c(c3)OCO4)nn12 ?
INS promoter inh: inactive; L major viab: inactive; Autophagy mod: inactive; WT yeast gro inh: inactive

What do the screens show for `O=C(O)c1cc([N+](=O)[O-])ccc1NCCc1ccccc1`?
Ins promoter up: inactive

Results for COc1ccc(CC2(CO)CCN(Cc3cnn(-c4ccccc4OC)c3)CC2)cc1 ?
L major viab: inactive; Ins promoter up: inactive; Autophagy mod: inactive; WT yeast gro inh: inactive

Results for CCN1C(=O)/C(=C/c2ccc(N3CCCC3)cc2)NC1=S ?
INS promoter inh: inactive; L major viab: inactive; Ins promoter up: 15.8; Autophagy mod: active; WT yeast gro inh: inactive

Results for CCc1c(C)c(C#N)c2nc3ccccc3n2c1NCCN(C)C ?
INS promoter inh: inactive; L major viab: inactive; Ins promoter up: inactive; Autophagy mod: inactive; WT yeast gro inh: inactive

How did CCOc1ccc(C2/C(=C(\O)c3c(C)[nH]c(C(=O)OC)c3C)C(=O)C(=O)N2CCN(C)C)cc1 (stereo unspecified) do in these assays?
INS promoter inh: inactive; L major viab: inactive; Autophagy mod: inactive; WT yeast gro inh: inactive

What do the screens show for `CCN(CC)C(=O)CSc1nc2c(sc(=S)n2-c2ccccc2)c(=O)n1Cc1ccco1`?
INS promoter inh: inactive; L major viab: inactive; Autophagy mod: inactive; WT yeast gro inh: inactive

Results for COc1ccc(CCNC(=O)CSc2nc(C)cs2)cc1 ?
L major viab: inactive; Ins promoter up: inactive; Autophagy mod: inactive; WT yeast gro inh: inactive

How did CN(C(=O)COC(=O)c1ccc(Cl)nc1)C1CCS(=O)(=O)C1 (stereo unspecified) do in these assays?
INS promoter inh: inactive; L major viab: inactive; Ins promoter up: inactive; Autophagy mod: inactive; WT yeast gro inh: inactive

What do the screens show for `CCc1ccccc1NC(=S)N(CCCN1CCOCC1)Cc1ccccn1`?
INS promoter inh: inactive; L major viab: inactive; Ins promoter up: inactive; Autophagy mod: inactive; WT yeast gro inh: inactive

What do the screens show for `CC1(C(=O)NCc2ccccn2)C=CCN1C(=O)c1ccccc1` (stereo unspecified)?
INS promoter inh: inactive; L major viab: inactive; Ins promoter up: inactive; Autophagy mod: inactive; WT yeast gro inh: inactive

What do the screens show for `O=C(N/N=C\c1ccc(-c2ccccc2[N+](=O)[O-])o1)C1COc2cc3ccccc3cc2O1` (stereo unspecified)?
INS promoter inh: inactive; L major viab: 96; Ins promoter up: inactive; Autophagy mod: inactive; WT yeast gro inh: inactive

What do the screens show for `Cc1cc(N/N=C/c2ccccc2Cl)nc(NCc2ccccc2)n1`?
L major viab: 86; Autophagy mod: inactive; WT yeast gro inh: inactive

What do the screens show for `COc1ccc(/C=N/NC(=O)c2nc(-c3ccccc3)cc(-c3ccccc3)n2)cc1O`?
INS promoter inh: inactive; L major viab: 99; Ins promoter up: inactive; Autophagy mod: inactive; WT yeast gro inh: inactive

What do the screens show for `COc1ccc(C(=O)Nc2nc3ccccc3s2)cc1OC`?
INS promoter inh: inactive; L major viab: 69; Ins promoter up: inactive; Autophagy mod: inactive; WT yeast gro inh: 68

Results for CN(C)CCOCCSc1ccc(Cl)cc1 ?
INS promoter inh: inactive; L major viab: 98; Ins promoter up: inactive; Autophagy mod: inactive; WT yeast gro inh: inactive

Results for CC(C)C1Cc2c(sc3[nH]c(=S)n(Cc4ccccc4)c(=O)c23)CO1 (stereo unspecified) ?
INS promoter inh: inactive; L major viab: inactive; Autophagy mod: inactive; WT yeast gro inh: 61

What do the screens show for `CCn1c(CSCc2ccc(F)cc2)nnc1SCC(=O)N1CCN(c2ccccc2)CC1`?
INS promoter inh: inactive; L major viab: 63; Autophagy mod: inactive; WT yeast gro inh: inactive

What do the screens show for `COCCN(C(=O)CCl)C(C(=O)NC1CCCCC1)c1ccccc1C` (stereo unspecified)?
L major viab: 99; Autophagy mod: inactive; WT yeast gro inh: inactive

What do the screens show for `CCOC(=O)N1CCN(C(=O)COc2ccc(Cl)cc2)CC1`?
INS promoter inh: inactive; L major viab: inactive; Ins promoter up: inactive; Autophagy mod: inactive; WT yeast gro inh: inactive
